Test results from PubChem BioAssay AID1159580 (chemical genetic matrix, 2015).
Hit rate of the full screen: of about 5,500 compounds, about 2,000 (36%) were called active. About 18% were inconclusive and are not listed. Rule as the data show it: active = normalized growth mostly below about 0.91 (no sharp cut-off); inconclusive = no clear call, values can overlap the other calls; inactive = mostly above about 0.92. Some of the results follow.

Assay: chemical genetic growth profiling, strain panel (AID 1159580);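 also: tested at 20 µM; growth read once vehicle control cultures reached saturation at 30 °C; 1 = growth at the plate median or of vehicle wells; lower values mean less growth of the strain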
Conditions: growth OD
[1] = S. cerevisiae deletion strains, locus YAL013W, strain DEP1, active compounds read low
[2] = S. cerevisiae deletion strains, locus YBR229C, strain ROT2, active compounds read low
[3] = S. cerevisiae deletion strains, locus YCL061C, strain MRC1, active compounds read low
[4] = S. cerevisiae deletion strains, locus YDL101C, strain DUN1, active compounds read low
[5] = S. cerevisiae deletion strains, locus YDR150W, strain NUM1, active compounds read low
[6] = S. cerevisiae deletion strains, locus YEL061C, strain CIN8, active compounds read low
[7] = S. cerevisiae deletion strains, locus YGR078C, strain PAC10, active compounds read low
[8] = S. cerevisiae deletion strains, locus YHR030C, strain SLT2, active compounds read low
[9] = S. cerevisiae deletion strains, locus YHR087W, strain rtc3, active compounds read low
[10] = S. cerevisiae deletion strains, locus YJR043C, strain POL32, active compounds read low
[11] = S. cerevisiae deletion strains, locus YKL190W, strain CNB1, active compounds read low
[12] = S. cerevisiae deletion strains, locus YLR039C, strain RIC1, active compounds read low
[13] = S. cerevisiae deletion strains, locus YLR058C, strain SHM2 (second series), active compounds read low
[14] = S. cerevisiae deletion strains, locus YLR085C, strain ARP6, active compounds read low
[15] = S. cerevisiae deletion strains, locus YLR262C, strain YPT6, active compounds read low
[16] = S. cerevisiae deletion strains, locus YML094W, strain GIM5, active compounds read low
[17] = S. cerevisiae deletion strains, locus YMR219W, strain ESC1, active compounds read low
[18] = S. cerevisiae deletion strains, locus YMR263W, strain SAP30, active compounds read low
[19] = S. cerevisiae deletion strains, locus YNL128W, strain TEP1, active compounds read low
[20] = S. cerevisiae deletion strains, locus YNL298W, strain CLA4 (second series), active compounds read low
[21] = S. cerevisiae deletion strains, locus YNL322C, strain KRE1, active compounds read low
[22] = S. cerevisiae deletion strains, locus YNR030W, strain Alg12, active compounds read low
[23] = S. cerevisiae deletion strains, locus YPL055C, strain LGE1, active compounds read low
[24] = S. cerevisiae deletion strains, locus YPL241C, strain CIN2, active compounds read low
[25] = S. cerevisiae deletion strains, locus YPR135W, strain CTF4, active compounds read low
[26] = S. cerevisiae deletion strains, locus YAR019C, strain CDC15, active compounds read low
[27] = S. cerevisiae deletion strains, locus YBL105C, strain PKC1, active compounds read low
[28] = S. cerevisiae deletion strains, locus YBR135W, strain CKS1, active compounds read low
[29] = S. cerevisiae deletion strains, locus YBR136W, strain MEC1, active compounds read low
[30] = S. cerevisiae deletion strains, locus YBR160W, strain CDC28, active compounds read low
[31] = S. cerevisiae deletion strains, locus YDL017W, strain CDC7, active compounds read low
[32] = S. cerevisiae deletion strains, locus YDL028C, strain MPS1, active compounds read low
[33] = S. cerevisiae deletion strains, locus YDL108W, strain KIN28, active compounds read low
[34] = S. cerevisiae deletion strains, locus YDL132W, strain cdc53, active compounds read low
[35] = S. cerevisiae deletion strains, locus YDL214C, strain PRR2, active compounds read low
[36] = S. cerevisiae deletion strains, locus YDR052C, strain DBF4, active compounds read low
[37] = S. cerevisiae deletion strains, locus YDR054C, strain cdc34, active compounds read low
[38] = S. cerevisiae deletion strains, locus YDR226W, strain ADK1, active compounds read low
[39] = S. cerevisiae deletion strains, locus YDR477W, strain SNF1, active compounds read low
[40] = S. cerevisiae deletion strains, locus YER123W, strain YCK3, active compounds read low
[41] = S. cerevisiae deletion strains, locus YER133W, strain GLC7, active compounds read low
[42] = S. cerevisiae deletion strains, locus YFL009W, strain cdc4, active compounds read low
[43] = S. cerevisiae deletion strains, locus YFL029C, strain CAK1, active compounds read low
[44] = S. cerevisiae deletion strains, locus YFR003C, strain YPI1, active compounds read low
[45] = S. cerevisiae deletion strains, locus YFR019W, strain FAB1, active compounds read low
[46] = S. cerevisiae deletion strains, locus YFR028C, strain CDC14, active compounds read low
[47] = S. cerevisiae deletion strains, locus YGR040W, strain KSS1, active compounds read low
[48] = S. cerevisiae deletion strains, locus YGR052W, strain FMP48, active compounds read low
[49] = S. cerevisiae deletion strains, locus YGR092W, strain DBF2, active compounds read low
[50] = S. cerevisiae deletion strains, locus YHR079C, strain IRE1, active compounds read low
[51] = S. cerevisiae deletion strains, locus YHR082C, strain KSP1, active compounds read low
[52] = S. cerevisiae deletion strains, locus YHR205W, strain SCH9, active compounds read low
[53] = S. cerevisiae deletion strains, locus YIL147C, strain SLN1, active compounds read low
[54] = S. cerevisiae deletion strains, locus YJL095W, strain BCK1, active compounds read low
[55] = S. cerevisiae deletion strains, locus YJL128C, strain PBS2, active compounds read low
[56] = S. cerevisiae deletion strains, locus YJL157C, strain FAR1, active compounds read low
[57] = S. cerevisiae deletion strains, locus YJR016C, strain ILV3, active compounds read low
[58] = S. cerevisiae deletion strains, locus YJR066W, strain TOR1 (second series), active compounds read low
[59] = S. cerevisiae deletion strains, locus YJR066W, strain TOR1, active compounds read low
[60] = S. cerevisiae deletion strains, locus YKL048C, strain ELM1, active compounds read low
[61] = S. cerevisiae deletion strains, locus YKL067W, strain YNK1, active compounds read low
[62] = S. cerevisiae deletion strains, locus YKL101W, strain HSL1, active compounds read low
[63] = S. cerevisiae deletion strains, locus YKL193C, strain SDS22, active compounds read low
[64] = S. cerevisiae deletion strains, locus YKL203C, strain TOR2, active compounds read low
[65] = S. cerevisiae deletion strains, locus YLR113W, strain HOG1, active compounds read low
[66] = S. cerevisiae deletion strains, locus YLR133W, strain CKI1, active compounds read low
[67] = S. cerevisiae deletion strains, locus YLR403W, strain SFP1, active compounds read low
[68] = S. cerevisiae deletion strains, locus YML070W, strain DAK1, active compounds read low
[69] = S. cerevisiae deletion strains, locus YMR001C, strain CDC5, active compounds read low
[70] = S. cerevisiae deletion strains, locus YMR205C, strain PFK2 (second series), active compounds read low
[71] = S. cerevisiae deletion strains, locus YMR277W, strain FCP1, active compounds read low
[72] = S. cerevisiae deletion strains, locus YNL006W, strain LST8, active compounds read low
[73] = S. cerevisiae deletion strains, locus YNL020C, strain ARK1, active compounds read low
[74] = S. cerevisiae deletion strains, locus YNL161W, strain CBK1, active compounds read low
[75] = S. cerevisiae deletion strains, locus YNL183C, strain NPR1, active compounds read low
[76] = S. cerevisiae deletion strains, locus YNL207W, strain RIO2, active compounds read low
[77] = S. cerevisiae deletion strains, locus YNL222W, strain SSU72, active compounds read low
[78] = S. cerevisiae deletion strains, locus YNL307C, strain MCK1 (second series), active compounds read low
[79] = S. cerevisiae deletion strains, locus YOL078W, strain AVO1, active compounds read low
[80] = S. cerevisiae deletion strains, locus YOL136C, strain PFK27, active compounds read low
[81] = S. cerevisiae deletion strains, locus YOR061W, strain CKA2, active compounds read low
[82] = S. cerevisiae deletion strains, locus YOR119C, strain RIO1, active compounds read low
[83] = S. cerevisiae deletion strains, locus YOR231W, strain MKK1, active compounds read low
[84] = S. cerevisiae deletion strains, locus YOR329C, strain SCD5, active compounds read low
[85] = S. cerevisiae deletion strains, locus YPL031C, strain PHO85, active compounds read low
[86] = S. cerevisiae deletion strains, locus YPL153C, strain RAD53, active compounds read low
[87] = S. cerevisiae deletion strains, locus YPL204W, strain HRR25, active compounds read low
[88] = S. cerevisiae deletion strains, locus YPL209C, strain IPL1, active compounds read low
[89] = S. cerevisiae deletion strains, locus YPL256C, strain CLN2, active compounds read low
[90] = S. cerevisiae deletion strains, locus YPR025C, strain CCL1, active compounds read low
[91] = S. cerevisiae deletion strains, locus YPR106W, strain ISR1, active compounds read low
[92] = S. cerevisiae deletion strains, locus YPR111W, strain DBF20, active compounds read low
[93] = S. cerevisiae deletion strains, strain NNK1, active compounds read low
[94] = S. cerevisiae deletion strains, strain TSCII, active compounds read low

Measured: normalized growth

CCOC(=O)C(=CNNS(=O)(=O)c1cc(C(F)(F)F)cc(C(F)(F)F)c1)C(=O)OCC
inactive: [1] 1.01 | [2] 0.997 | [3] 0.979 | [4] 0.929 | S. cerevisiae deletion strains, locus YDL134C, strain PPH21, active compounds read low 1 | [5] 1 | [6] 1.01 | [7] 0.967 | [8] 1 | [9] 0.96 | [10] 0.973 | [11] 0.992 | [12] 0.931 | [13] 0.954 | [14] 1.03 | [15] 0.968 | [16] 0.988 | [17] 0.989 | [18] 1.04 | [19] 0.945 | [20] 1 | [21] 0.993 | [22] 1 | [23] 1.03 | [24] 1.02 | [25] 0.964

O=S(=O)(NCc1cc(Cl)cc(Cl)c1)c1cc(C(F)(F)F)cc(C(F)(F)F)c1
active: [8] 0.621 | [65] 0.803
inactive: [26] 1 | [27] 0.994 | [28] 0.998 | [29] 0.998 | [30] 0.998 | [31] 0.998 | [32] 0.994 | [4] 0.994 | [33] 0.997 | [34] 0.987 | [35] 0.935 | [36] 0.996 | [37] 0.985 | [38] 0.992 | [39] 0.912 | [40] 0.907 | [41] 0.928 | [42] 0.992 | [43] 1 | [44] 0.996 | [45] 0.902 | [46] 0.997 | [47] 0.894 | [48] 0.878 | [49] 0.881 | [50] 0.835 | [51] 0.896 | [52] 0.908 | [53] 0.996 | [54] 0.875 | [55] 0.923 | [56] 0.926 | [57] 0.995 | [58] 0.947 | [59] 0.955 | [60] 0.954 | [61] 0.961 | [62] 0.907 | [63] 0.998 | [64] 0.982 | [66] 0.918 | [67] 0.939 | [68] 0.915 | [69] 0.996 | [70] 0.954 | [71] 0.996 | [72] 0.991 | [73] 0.899 | [74] 0.999 | [75] 1.01 | [76] 1 | [77] 0.996 | [78] 0.765 | [79] 0.997 | [80] 0.895 | [81] 0.935 | [82] 0.982 | [83] 0.933 | [84] 0.995 | [85] 0.897 | [86] 0.912 | [87] 0.888 | [88] 0.997 | [89] 0.87 | [90] 0.995 | [91] 0.997 | [92] 0.989 | [93] 0.988 | [94] 0.999

O=S(=O)(Nc1csc(C(F)(F)F)c1-c1ccccc1)c1cc(Br)c(Br)s1
active: [8] 0.305 | [65] 0.8 | [89] 0.712
inactive: [26] 0.957 | [27] 0.952 | [28] 0.96 | [29] 0.93 | [30] 0.961 | [31] 0.955 | [32] 0.935 | [4] 0.968 | [33] 0.939 | [34] 0.971 | [35] 0.927 | [36] 0.961 | [37] 0.96 | [38] 0.953 | [39] 0.91 | [40] 0.899 | [41] 0.959 | [42] 0.968 | [43] 0.949 | [44] 0.961 | [45] 0.852 | [46] 0.974 | [47] 0.912 | [48] 0.873 | [49] 0.804 | [50] 0.814 | [51] 0.654 | [52] 0.887 | [53] 0.951 | [54] 0.911 | [55] 0.956 | [56] 0.948 | [57] 0.962 | [58] 0.962 | [59] 0.861 | [60] 0.894 | [61] 0.943 | [62] 0.79 | [63] 0.964 | [64] 0.964 | [66] 0.871 | [67] 0.906 | [68] 0.897 | [69] 0.957 | [70] 0.907 | [71] 0.968 | [72] 0.973 | [73] 0.837 | [74] 0.957 | [75] 0.814 | [76] 0.959 | [77] 0.955 | [78] 0.81 | [79] 0.964 | [80] 0.878 | [81] 0.696 | [82] 0.948 | [83] 0.879 | [84] 0.954 | [85] 0.844 | [86] 0.88 | [87] 0.89 | [88] 0.96 | [90] 0.958 | [91] 0.961 | [92] 0.943 | [93] 0.966 | [94] 0.963

O=S(=O)(NCCc1ccncc1)c1cc(C(F)(F)F)cc(C(F)(F)F)c1
inactive: [1] 1 | [2] 0.988 | [3] 0.963 | [4] 0.966 | [5] 0.913 | [6] 1 | [7] 0.987 | [8] 1.01 | [9] 1.07 | S. cerevisiae deletion strains, locus YJL187C, strain SWE1, active compounds read low 1.01 | [10] 0.964 | S. cerevisiae deletion strains, locus YJR075W, strain HOC1, active compounds read low 1.02 | [11] 1.01 | [12] 0.976 | [13] 1 | [14] 1.05 | [15] 1.03 | [16] 1.02 | [17] 0.993 | [18] 1.01 | [19] 0.989 | S. cerevisiae deletion strains, locus YNL153C, strain GIM3, active compounds read low 0.994 | [20] 0.986 | [21] 1 | [22] 1.03 | S. cerevisiae deletion strains, locus YOL006C, strain TOP1, active compounds read low 0.976 | [23] 1.02 | [24] 0.98 | [25] 0.942 | S. cerevisiae strains, strain wild type, active compounds read low 0.979
